High-throughput results as filed in PubChem.
Yp Topo-I inh = Y. pestis Topo-I inhibition via cleavage products; Y. pestis Topo-I cleavage product accumulation, plate reader; activity, % at 10 µM; 0.064% of 360,000 active; AID 504884; in the data active = activity above about 50%, passing the limit was not always enough
SARS 3CLpro inh = SARS-CoV 3CLpro protease inhibition. recombinant SARS-CoV 3CLpro, quenched FRET peptide cleavage. inhibition, % at 6 µM. 0.14% of 290,000 active. AID 1706; in the data active = inhibition above about 12%
MazEF act = activators of E. coli MazEF toxin-antitoxin RNase; 0.32% of 350,000 active; FAM/BHQ RNA-DNA oligo cleavage fluorescence, 5 h; activation, % at 20 µM; in the data active = activation above about 50%
Target sequence (P0AE70 whole entry, looked up): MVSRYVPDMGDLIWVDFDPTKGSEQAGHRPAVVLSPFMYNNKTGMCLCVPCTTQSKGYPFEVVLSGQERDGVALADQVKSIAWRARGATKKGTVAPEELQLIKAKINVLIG
PriA SSB inh = inhibitors of Klebsiella pneumoniae PriA binding to SSB C-terminal tail. AlphaScreen SSBct-PriA binding, biotinylated peptide. inhibition, % at 33 µM. 0.6% of 430,000 active. AID 1272365; in the data active = inhibition mostly above about 37%, no sharp cut-off; inactive = mostly below about 20%
Hits are given with their value; i = inactive; nt = no result shown; ! = not confirmed by another sample. Rows were chosen to be rich in hits. Some 0.9% of all compounds tested hit in one or more screens of this group.

SMILES	Yp Topo-I inh	SARS 3CLpro inh	MazEF act	PriA SSB inh
O=C(O)c1ccc(C2CCCCC2)cn1	i	i	i	116.0
COc1ccc(NC(=O)CSc2n[nH]c(-c3ccccn3)n2)cc1	i	i	i	67
Clc1cc(-c2ccccn2)nc(-c2ccccn2)c1	nt	nt	nt	64
O=C(/C=C/c1cccs1)NCCn1ccnc1-c1ncccn1	nt	nt	nt	116
O=C(NCCCn1ncccc1=O)c1cc(-c2ccccc2)on1	nt	nt	nt	i
Cn1cccc1-c1cc(C(=O)NN=Cc2ccccc2Cl)[nH]n1	nt	nt	nt	40
O=C1CN(C(=O)c2ccccc2)C(=S)N1	nt	nt	nt	i
O=C(CSc1n[nH]c(-c2ccccn2)n1)Nc1ccccc1	i	i	i	82
Cc1ccc(C(=O)NC(CCc2ccccc2)C(=O)O)cc1 (configuration not stated)	i	nt	i	i
CC1Cc2ccccc2N1C(=O)C1CCCN(S(=O)(=O)c2cccc3nsnc23)C1 (configuration not stated)	i	12	i	i
CC1CCc2c(sc3c2C(=O)NC(c2ccccn2)N3)C1 (configuration not stated)	nt	nt	nt	66.7
O=C(Cc1cccs1)NCC(c1ccsc1)N1CCOCC1 (configuration not stated)	nt	nt	nt	i
O=C(NCc1cccc(-c2nccs2)c1)c1cc(=O)c2ccccc2o1	nt	nt	nt	i
C#CC[N+]1(CC#Cc2ccccc2)CCCCC1	i	i	i	i
Cc1ccc(NC(=O)Nc2c[nH]c3ccccc23)cc1Cl	nt	nt	nt	i
O=C1NCCN1C(=O)NCc1cccnc1-c1ccsc1	nt	nt	nt	i
COc1ccccc1NS(=O)(=O)c1ccc(N/N=C(\C)C(C)C)c([N+](=O)[O-])c1	i	i	i	nt
COc1ccccc1-c1nnc(NC(=O)c2cc(-c3ccccc3)nc3ccccc23)o1	nt	nt	nt	i
O=C(Nc1nc(-c2ccccn2)cs1)c1ccc(CN2C(=O)CNC2=O)cc1	nt	nt	nt	i
O=C(O)CCN(CCC(=O)O)c1ccccc1	i	i	i	i
COc1c(Cl)cc(C(=O)O)cc1Cl	i	nt	i	i
COCCN1CCCc2ccc(NC(=O)c3cc(C)cc(C)c3)cc21	nt	nt	nt	62
COc1cc(CNc2ccc3[nH]c(=O)[nH]c3c2)ccc1OCc1ccccc1	i	i	i	41
CC(C)COC(=O)c1ccccc1C(=O)OCC(C)C	i	nt	i	i
OCc1ccnc2c(O)cccc12	i	i	i	87
SMILES	Yp Topo-I inh	SARS 3CLpro inh	MazEF act	PriA SSB inh
CN(C)c1ccc(/C=N/NC(=O)CNC(=O)c2ccncc2)cc1	i	i	i	nt
Cc1ccccc1C(=O)N1CCN(CCNC(=O)C(=O)Nc2ccc(Br)cc2)CC1	i	i	i	39.0
O=[N+]([O-])c1nn(-c2ccccc2)[n+]([O-])c1N1CCN(c2ccccc2F)CC1	i	i	143.8	i
COC(=O)c1ccccc1NC(=O)Cn1cnc2c(-c3ccc(C)cc3)csc2c1=O	nt	nt	nt	i
COc1ccc(SCCCC(=O)Nc2cc(C)ccc2C)cc1	nt	nt	nt	i
CCCn1c(-c2cccs2)nc2c1c(=O)[nH]c(=O)n2Cc1ccccc1	i	i	83	i
Cc1ccc(NC(=O)/C(C#N)=C(\N)C(Cl)(Cl)Cl)nc1	i	i	165	i
CCOc1ccc(-n2c(O)c(C=Nc3c(C)n(C)n(-c4ccccc4)c3=O)c3ccccc3c2=O)c([N+](=O)[O-])c1	nt	nt	nt	i
CCN(c1ccccc1)S(=O)(=O)c1ccc(C(=O)N(CCCN(C)C)c2nc3c(C)cccc3s2)cc1	i	i	i	36.0!
N#Cc1nc(COc2ccc(Cl)cc2)oc1N1CCCCCC1	i	i	i	52
Cc1cc(N)n(-c2nc3c(c(=O)[nH]2)CCCC3)n1	nt	nt	nt	93
CNc1ccc(/C=C(\C#N)C(=O)Nc2ccccn2)cc1[N+](=O)[O-]	i	i	140.6	i
CC(Oc1ccc(C#N)cc1)C(=O)Nc1nc(-c2ccccn2)cs1 (configuration not stated)	nt	nt	nt	109
O=[N+]([O-])c1ccc(Sc2cccc3cccnc23)cc1	i	i	i	i
COc1ccc2nc(-c3ccc(F)c(NC(=O)c4c(OC)cccc4OC)c3)cn2n1	nt	nt	nt	i
Cc1ccc2ccc3cccnc3c2n1	i	i	i	50
CC(C)CC1NC(=O)c2cc3ccccc3cc2-n2c1nc1cc(Cl)ccc1c2=O (configuration not stated)	53.6	nt	i	nt
COc1ccc(C(C)(C)C)cc1S(=O)(=O)n1ccnc1	nt	nt	nt	i
C=CCn1nc([N+](=O)[O-])nc1Sc1cccc2cccnc12	i	i	i	102
O=C(Nc1ccc(F)c(Cl)c1)Nc1c[nH]c2ccccc12	nt	nt	nt	54
Cc1cccc(C(=O)NC(C)C(=O)Nc2nc(-c3ccccn3)cs2)c1 (configuration not stated)	nt	nt	nt	100
NC(=O)C1CCN(C2=C(NS(=O)(=O)c3ccc(Cl)cc3)C(=O)c3ccccc3C2=O)CC1	i	i	i	i
Cn1nc(C2CC2)cc1N1CCN(C(=O)Cc2cccs2)CC1	nt	nt	nt	i
O=C(CSc1ccc(Cl)cc1)Nc1nnc(-c2ccccn2)o1	nt	nt	nt	35
c1ccc(-c2ccc(SCc3cccnc3)nn2)nc1	i	i	i	76
Cc1ccc(C2CC(c3ccc(Br)cc3)=NN2C(=O)CSCc2ccccc2)cc1 (configuration not stated)	nt	nt	nt	i
CCOC(=O)c1cc2c(ccn2C)n1Cc1cc(C)ccc1C	i	i	i	41
